Inconclusive results are not listed. Active and inactive are the calls of the source. Unless noted, the call rests on the fitted dose curve; in most records, active means well fitted inhibition curve with a large enough effect; inconclusive means small, poorly fitted or top-dose-only effect; inactive means flat fitted curve, though single readings scatter.
How the values were obtained:
[1] = target: DNA dC->dU-editing enzyme APOBEC-3G (Homo sapiens) (UniProt Q9HC16); assay: qHTS for inhibitors of Vif-A3G interactions: Validation (AID 588379)
Chain of DNA dC->dU-editing enzyme APOBEC-3G (Homo sapiens) (Q9HC16 whole entry, looked up): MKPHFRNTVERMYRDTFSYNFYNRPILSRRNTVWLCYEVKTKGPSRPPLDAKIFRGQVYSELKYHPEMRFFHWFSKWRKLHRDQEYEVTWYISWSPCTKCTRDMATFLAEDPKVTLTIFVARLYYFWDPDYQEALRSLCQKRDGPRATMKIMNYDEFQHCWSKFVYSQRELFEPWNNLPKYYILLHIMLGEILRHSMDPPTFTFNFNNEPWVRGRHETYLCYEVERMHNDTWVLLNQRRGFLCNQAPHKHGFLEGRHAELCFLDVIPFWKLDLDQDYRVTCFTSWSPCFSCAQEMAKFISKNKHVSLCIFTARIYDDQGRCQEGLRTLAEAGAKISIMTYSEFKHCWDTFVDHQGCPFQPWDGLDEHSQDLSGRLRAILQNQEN
Outline: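 HeLa cells stably expressing Vif and A3G-eYFP, 700 cells/well, incubated overnight at 37 deg C, then exposed to compound overnight at 37 deg C. Inhibition of Vif-mediated degradation read as increased yellow fluorescence (Ex 488/Em 500-530) by laser-scanning cytometry.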

[2] = target: Glucocorticoid receptor (Homo sapiens) (UniProt P04150); assay: GR-GFP Redistribution (AID 450;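 active means compounds whose dose series gives a full or clear partial fitted curve of increased nuclear translocation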; further: potency means the concentration at half of the fitted maximal effect); conditions: U2OS GR-GFP nuclear translocation, laser cytometry, 2 h
Chain of Glucocorticoid receptor (Homo sapiens) (P04150 whole entry, looked up, the tested form may be a part): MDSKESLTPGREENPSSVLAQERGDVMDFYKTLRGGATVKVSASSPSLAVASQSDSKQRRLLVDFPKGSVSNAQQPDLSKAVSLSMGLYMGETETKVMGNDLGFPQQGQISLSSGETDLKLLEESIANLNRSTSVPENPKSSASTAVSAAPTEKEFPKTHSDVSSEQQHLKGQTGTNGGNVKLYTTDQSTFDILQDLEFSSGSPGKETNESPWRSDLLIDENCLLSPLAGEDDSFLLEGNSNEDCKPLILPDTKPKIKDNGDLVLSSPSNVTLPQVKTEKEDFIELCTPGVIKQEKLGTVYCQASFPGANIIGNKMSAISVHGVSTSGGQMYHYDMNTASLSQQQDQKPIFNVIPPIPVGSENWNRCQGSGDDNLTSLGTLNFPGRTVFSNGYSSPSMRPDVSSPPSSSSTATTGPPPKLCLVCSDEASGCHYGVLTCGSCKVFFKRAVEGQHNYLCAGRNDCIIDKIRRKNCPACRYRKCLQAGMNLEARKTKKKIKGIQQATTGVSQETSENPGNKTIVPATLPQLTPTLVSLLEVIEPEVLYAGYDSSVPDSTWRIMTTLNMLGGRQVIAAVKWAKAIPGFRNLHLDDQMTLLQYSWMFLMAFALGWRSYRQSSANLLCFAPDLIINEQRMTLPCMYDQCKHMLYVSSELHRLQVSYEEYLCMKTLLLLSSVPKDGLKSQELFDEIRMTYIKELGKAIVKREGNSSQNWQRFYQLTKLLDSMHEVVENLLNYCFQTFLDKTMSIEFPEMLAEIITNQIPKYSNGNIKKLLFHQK

[3] = target: Glucocorticoid receptor (Homo sapiens) (UniProt P04150); assay: GR-EFC Redistribution (AID 451; calls by dose curve; further: potency means the concentration at half of the fitted maximal effect); conditions: CHO-K1 GR-EFC translocation, beta-gal luminescence, 2 h
Outline: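 CHO-K1 cells expressing nuclear EA and GR-ED fragments of b-gal; compounds titrated up to 46 uM final, 2 h at 37 C. GR nuclear translocation read as complemented b-gal luminescence after 1 h RT detection.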

[4] = target: Mitogen-activated protein kinase 10 (Mus musculus) (UniProt Q61831); assay: JNK3 AlphaScreen Assay (AID 530; active means well fitted curve in either direction with a large enough effect, not every such curve was filed as active;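 further: kinase came from lysate of stimulated human HepG2 cells; signal reports phosphorylation of biotinylated GST-cJun 1-79 at Ser73 with 10 µM ATP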)
Outline: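 Pre-activated (IL-1β/TNFα) JNK3 in HepG2 lysates phosphorylates biotin-GST-cJun(1-79), 10 uM ATP; anti-phospho-cJun(Ser73) AlphaScreen read at room temperature, pH 7.6 Tris buffer. Compounds pre-incubated 15 min as titrations.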

[5] = target: Luciferin 4-monooxygenase (Photinus pyralis) (UniProt P08659); assay: Biochemical firefly luciferase enzyme assay for NPC (AID 624030); further: nearly all actives have a fitted effect of over 70% in size; further: potency means the concentration at half of the fitted maximal effect
Chain of Luciferin 4-monooxygenase (Photinus pyralis) (P08659 whole entry, looked up): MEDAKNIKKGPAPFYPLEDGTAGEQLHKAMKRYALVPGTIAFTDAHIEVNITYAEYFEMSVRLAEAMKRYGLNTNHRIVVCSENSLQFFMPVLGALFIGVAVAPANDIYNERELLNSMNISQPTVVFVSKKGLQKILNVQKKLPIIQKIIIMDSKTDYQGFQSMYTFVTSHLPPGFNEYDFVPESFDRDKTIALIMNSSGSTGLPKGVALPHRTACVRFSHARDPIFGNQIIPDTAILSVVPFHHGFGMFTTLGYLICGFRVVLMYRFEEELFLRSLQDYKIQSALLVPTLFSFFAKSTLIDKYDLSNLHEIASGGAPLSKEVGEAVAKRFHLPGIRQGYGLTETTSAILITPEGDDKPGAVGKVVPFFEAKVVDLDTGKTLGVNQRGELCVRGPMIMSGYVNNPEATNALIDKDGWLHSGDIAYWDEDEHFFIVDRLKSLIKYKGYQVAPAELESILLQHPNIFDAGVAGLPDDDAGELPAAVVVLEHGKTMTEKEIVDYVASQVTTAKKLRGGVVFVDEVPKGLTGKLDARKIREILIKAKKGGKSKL
Outline: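 Purified P. pyralis luciferase at 10 nM in 50 mM Tris Acetate (final), luminescence read within 5 minutes of enzyme addition to compounds. Activity normalised to PTC124 versus DMSO; concentration-response curves classed by r2, magnitude and activity.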

CP238 = assay: qHTS profiling for inhibitors of Plasmodium falciparum proliferation (AID 504749); further: nearly all actives have a fitted effect of over 60% in size; further: potency means the concentration at half of the fitted maximal effect; conditions: P. falciparum in erythrocytes, SYBR Green DNA, 72 h; series mostly up to 28.7 µM
Outline: (§1)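 P. falciparum-infected erythrocytes (0.3% parasitemia, 2.5% hematocrit) incubated with compound 72 h at 37 C, 5% CO2. Parasite DNA detected by SYBR Green after lysis, overnight at room temperature; normalised to 0.29 uM artemisinin and DMSO.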

CP250 = assay: as above; conditions: P. falciparum in erythrocytes, SYBR Green DNA, 72 h; series mostly up to 28.7 µM
Outline: as §1

CP262 = assay: as above; conditions: P. falciparum in erythrocytes, SYBR Green DNA, 72 h; series mostly up to 28.7 µM
Outline: as §1

CP265 = assay: as above; conditions: P. falciparum in erythrocytes, SYBR Green DNA, 72 h; series mostly up to 28.7 µM
Outline: as §1

CP297 = assay: as above; conditions: P. falciparum in erythrocytes, SYBR Green DNA, 72 h; series mostly up to 28.7 µM
Outline: as §1

CP315 = assay: as above; conditions: P. falciparum in erythrocytes, SYBR Green DNA, 72 h; series mostly up to 28.7 µM
Outline: as §1

CP325 = assay: as above; conditions: P. falciparum in erythrocytes, SYBR Green DNA, 72 h; series mostly up to 28.7 µM
Outline: as §1

CP329 = assay: as above; conditions: P. falciparum in erythrocytes, SYBR Green DNA, 72 h; series mostly up to 28.7 µM
Outline: as §1

CP335 = assay: as above; conditions: P. falciparum in erythrocytes, SYBR Green DNA, 72 h; series mostly up to 28.7 µM
Outline: as §1

Dd2 = assay: as above; conditions: P. falciparum in erythrocytes, SYBR Green DNA, 72 h; series mostly up to 28.7 µM
Outline: as §1

ECU = assay: as above; conditions: P. falciparum in erythrocytes, SYBR Green DNA, 72 h; series mostly up to 28.7 µM
Outline: as §1

FAB9 = assay: as above; conditions: P. falciparum in erythrocytes, SYBR Green DNA, 72 h; series mostly up to 28.7 µM
Outline: as §1

PAD = assay: as above; conditions: P. falciparum in erythrocytes, SYBR Green DNA, 72 h; series mostly up to 28.7 µM
Outline: as §1

SC27B = assay: as above; conditions: P. falciparum in erythrocytes, SYBR Green DNA, 72 h; series mostly up to 28.7 µM
Outline: as §1

[6] = NCATS anti-infectives library activity on the primary C. elegans qHTS viability assay (AID 1745855; calls by dose curve; further: potency means the concentration at half of the fitted maximal effect)
Outline: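 Viability read-out is GFP fluorescence of PE254-GFP-FLuc C. elegans, measured by laser cytometry (488 nm) at day 0, 3 and 7. Ten L1 worms per well were incubated 7 days at 21 °C with compounds and bacterial capsules in S medium.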

Measured: Potency

C=C[C@@](C)(O)CC[C@@H]1[C@@]2(C)CCCC(C)(C)[C@@H]2CC[C@@]1(C)O
inactive: [1]

CN(CCOc1ccc(C[C@H](Nc2ccccc2C(=O)c2ccccc2)C(=O)O)cc1)c1ccccn1
inactive: [2] > 46 µM | [3] > 46 µM | [4] | [1]

C[C@@]12C(=O)OC(=O)[C@]1(C)[C@H]1CC[C@@H]2O1
active: [2] 2.63 µM | CP238 2.51 µM | CP250 3.16 µM | CP262 3.61 µM | CP265 3.55 µM | CP297 3.22 µM | CP315 5.73 µM | CP325 3.61 µM | CP329 2.56 µM | CP335 2.56 µM | Dd2 4.47 µM | ECU 3.55 µM | PAD 3.98 µM | SC27B 2.82 µM
inactive: [3] > 20.6 µM | [4] | [5] | FAB9

CCC[C@H](NC(=O)/C(C#N)=C/c1cccc(Br)n1)c1ccccc1
active: [6] 4.09 µM

Cc1c(-c2cnccn2)ssc1=S
inactive: [6]

C=C1CCC2[C@](C)(CO)C(O)CC[C@]2(C)C1C/C=C1/C(=O)OCC1O (stereo partly specified)
inactive: [5] | CP238 | CP262 | CP265 | CP297 | CP315 | CP325 | CP329 | CP335 | Dd2 | ECU | FAB9 | PAD | SC27B
active: CP250 12.6 µM

CC(/C=C1\SC(=S)N(CC(=O)O)C1=O)=C\c1ccccc1
inactive: CP238 | CP250 | CP262 | CP265 | CP297 | CP315 | CP325 | CP329 | CP335 | Dd2 | ECU | FAB9 | PAD | SC27B
active: [5] 6.42 µM

COc1ccnc2[nH]cc(C(=O)C(=O)N3CCN(C(=O)c4ccccc4)C[C@H]3C)c12
inactive: [6]
